Laboratory results published in PubChem BioAssay (NCI).
The panel holds about 83,000 compounds, 20% with a hit somewhere; the sample as a whole holds those more often.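 Single-dose data. Exposure time 48 hours. Values below 10 considered active.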 Values without a mark were called inactive. Activity calls are given as the source filed them.

Tested on: MDA-MB-468 breast
Test: NCI-60 one-dose screen, 48 h (100 = growth as untreated, 0 = no growth, -100 = all killed)
Details: 10 µM unless noted

SMILES | growth
CC(=O)C1CCCCC1 | 102%
COc1ccc(C(=O)C2C(C#N)C(C#N)C3c4ccccc4C=CN23)cc1 (configuration not stated) | 64.8%
CC1(C)CC2=C3C=C[C@@H]4[C@@]5(C)CCC(=O)C(C)(C)[C@@H]5CC[C@@]4(C)[C@]3(C)CC[C@@]2(C(=O)O)C[C@H]1O | 40.3%
NC(=NCCCOc1ccc(F)cc1)Nc1ccc(I)cc1 | 27.8%
CC(=O)NCCN | 105%
COc1ccc2cc(-c3ccc(C(=O)NN)c(C)n3)ccc2c1 | 106%
COP(=O)(OC)c1nnn(-c2cccc([N+](=O)[O-])c2)c1C | 120%
CC(C)(C)Nc1nc2c(OCCc3ccccc3)cccn2c1-c1ccc(Cl)cc1 | -22.4% (active)
COc1nc2ccccc2cc1-c1nc2c(cnn2-c2ccc(Br)cc2)c(=O)[nH]1 | 5.52% (active)
COC(=O)c1c(C)nc(C)c2c1C(=O)C=C(NCc1ccccc1)C2=O | 53.9%
O=C(CCCCCCN1CC(=O)N2[C@H](c3cc(Br)cs3)c3[nH]c4ccccc4c3C[C@H]2C1=O)NO | 44.7%
CC(=O)N1N=C(c2ccc(Cl)cc2)CC1c1sc(Cl)nc1Cl (configuration not stated) | 74.9%
CCOC(=O)NC(C)C | 96.4%
Cn1c([N+](=O)[O-])cnc1/C=C1\Oc2ccc(Cl)cc2C1=O | 7.19% (active)
C#C[C@]1(O)CC[C@H]2[C@@H]3CC=C4c5sc(Nc6cc(Cl)ccc6OC)nc5CC[C@]4(C)[C@H]3CC[C@@]21C | 4.64% (active)
COc1ccc(NC(=O)c2cc(NCc3cc(O)ccc3O)ccc2O)cc1 | 88.5%
COc1ccc(OC)c(CCn2cncc2-c2c[nH]c3ccccc23)c1 | 41%
C=C(CO)[C@@H]1CC[C@]2(COC3CCCCO3)CC[C@]3(C)[C@H](CC[C@@H]4[C@@]5(C)C=C(C=O)C(=O)C(C)(C)[C@@H]5CC[C@]43C)[C@@H]12 (some centres not stated) | -75.4% (active)
CCC(=O)C1C(=O)c2ccccc2C1=O | 115%
Cc1cc(C(O)(c2ccc(Nc3ccccc3)cc2)c2ccc(Nc3ccc(S(=O)(=O)O)cc3)cc2)ccc1N (configuration not stated) | -71.3% (active)
CN1CCN(c2ccc(-c3cc4c(Nc5ccc(F)c(Cl)c5)ncnn4c3)cc2)CC1 | 7.99% (active)
O=C(CNC1C2CC3CC(C2)CC1C3)Sc1nnc2sc3ccccc3n12 (configuration not stated) | 102%
